In the library only some 3% were active in any assay of this set; here they are far more common.
TSHR agonist: agonists of human thyroid stimulating hormone receptor; P16473; HEK293-CNG-TSHR cells (CNG channel as cAMP sensor), membrane potential dye, cAMP; Potency, µM (doses to about 57.1 µM), for inactives: at the highest dose activation, most hits filed as activators; 73,000 compounds, 0.48% hits; AID 926; active = well fitted activation curve with a large enough effect in the main read-out, with a control signal flat, not every such curve was filed as active; inconclusive = small, poorly fitted or top-dose-only effect, or a change in a side signal; inactive = no such curve, though single readings can be large or run the other way; % of control where 0% means no effect;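 note: the control signal comes from parental cells without the receptor; potency is the fitted concentration of half-maximal effect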
Target sequence (P16473 whole entry, looked up): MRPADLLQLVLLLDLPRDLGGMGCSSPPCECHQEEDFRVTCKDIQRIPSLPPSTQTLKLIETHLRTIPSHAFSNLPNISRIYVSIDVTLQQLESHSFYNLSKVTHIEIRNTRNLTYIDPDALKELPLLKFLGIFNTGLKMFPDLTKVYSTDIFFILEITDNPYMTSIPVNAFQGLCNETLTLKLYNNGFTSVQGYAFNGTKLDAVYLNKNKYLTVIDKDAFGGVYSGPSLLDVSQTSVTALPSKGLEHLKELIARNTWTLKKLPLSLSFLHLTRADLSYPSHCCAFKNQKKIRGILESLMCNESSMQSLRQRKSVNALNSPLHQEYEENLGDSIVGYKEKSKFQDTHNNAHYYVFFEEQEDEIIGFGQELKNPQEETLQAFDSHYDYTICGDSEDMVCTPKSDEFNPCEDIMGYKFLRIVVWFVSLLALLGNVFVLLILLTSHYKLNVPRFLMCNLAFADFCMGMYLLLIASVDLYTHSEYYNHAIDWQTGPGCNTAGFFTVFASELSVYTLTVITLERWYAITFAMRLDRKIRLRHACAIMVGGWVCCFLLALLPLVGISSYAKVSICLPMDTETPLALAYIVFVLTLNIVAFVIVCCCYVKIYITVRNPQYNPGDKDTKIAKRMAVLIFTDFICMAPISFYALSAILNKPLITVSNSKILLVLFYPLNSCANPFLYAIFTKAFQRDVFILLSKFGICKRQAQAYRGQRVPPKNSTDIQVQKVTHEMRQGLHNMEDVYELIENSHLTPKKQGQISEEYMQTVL
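HEK 293 cells stably expressing TSHR and a modified CNG channel, with CNG-only parental cells as counterscreen, were preloaded 60 min at room temperature with membrane potential dye containing 100 uM RO 20-1724. Compound exposure was 30 min, and depolarization was read as fluorescence at 590 nm.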
GFP derepression: epigenetic modulators derepressing GFP locus in mouse cells | mouse C127i GFP locus derepression, cytometry, 30 h | Potency, µM (doses to about 46.1 µM), inactives show at the highest dose GFP derepression (activation) | 68,000 compounds, 0.09% hits; note: % of control where 0% means no effect
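Murine C127i mammary cells carrying a silenced, stably integrated CMV-driven GFP reporter were treated with compound for 30 hours at 37 C. After PBS washes, GFP-positive cells were counted by laser-scanning microplate cytometry.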
HBB splice mod: modulators of hemoglobin beta chain splicing. Potency, µM (titrated, usually from 46.1 µM), for inactives: top-dose activation, actives largely listed as activators. 65,000 compounds, 0.06% hits. HBB splicing reporter cell assay, activation; EGFP reporter with mutant IVS2-654 intron; response scale: normalised to 500 nM splice-correcting PNA. AID 925; note: potency is the fitted concentration of half-maximal effect; 0% is about no effect
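HeLa cells stably expressing EGFP interrupted by mutant beta-globin intron 2 (IVS2-654), 500/well in 2% FCS. Treated with compound for 2 days at 37C. Splicing correction scored as total well GFP intensity (488 nm excitation, 500-520 nm emission); 500 nM antisense PNA served as control.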
HEK293 cAMP cs: raises cAMP in parental HEK293 cells, TSHR agonist counter-screen; Potency, µM (top dose mostly 57.1 µM), without a hit: at the top dose activation, usual class: activators; parental HEK293 CNG cAMP sensor, membrane potential fluorescence; 73,000 compounds, 2.5% hits; note: potency is the fitted concentration of half-maximal effect; % of control where 0% means no effect; nearly all actives have a fitted effect of over 55% in size
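Parental HEK 293 cells stably expressing a cAMP-gated CNG channel were loaded with membrane potential dye containing 100 uM RO 20-1724 for 60 min. Compound added for 30 min; depolarization read as fluorescence intensity at 590 nm.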
UbGFP stabilizer: proteasome inhibitors stabilizing ubiquitin-GFP reporter; Potency, µM (doses to about 45.9 µM), for inactives: at the top dose activation (GFP accumulation), usual class: activators; Ubiquitin-GFP reporter cells, proteasome inhibition, GFP fluorescence; response scale: untreated = 0%, 10 µM MG-132 = 100%; 67,000 tested, under 10 active; active = well fitted activation curve with a large enough effect, not every such curve was filed as active; inconclusive = small, poorly fitted or top-dose-only effect, or another doubt; inactive = no such curve, though single readings can be large or run the other way; note: potency is the fitted concentration of half-maximal effect
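Reporter cells (U2OS, ubiquitin-G76V-GFP fusion) are plated overnight, then treated 4 hr at 37 °C with compound titrations from 46 uM down to 2.9 nM. Activity is scaled against untreated cells and 10 uM MG-132.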
An asterisk follows results filed as active; ? = inconclusive; · = not tested or not shown; [ ] = dose if it differs, or a comment. Unless noted, calls come from the whole dose curve; as a rule, active = well fitted curve in the direction sought with a large enough effect; inconclusive = small, poorly fitted or top-dose-only effect, or another doubt; inactive = no such curve, though single readings can be large; an effect the other way counts as inactive or inconclusive.

SMILES	TSHR agonist	GFP derepression	HBB splice mod	HEK293 cAMP cs	UbGFP stabilizer
c1ccc2c(c1)CCC[C@H]2C1=NCCN1	1%	-1%	2%	-3%	-5%
Cc1ccc(C)c(Cn2cnc3c(nnn3-c3ccc(F)cc3)c2=O)c1	?	0%	5%	1µM*	4%
CC(C)[C@H]1C(=O)C(C(N)=O)=C(O)[C@]2(O)C(=O)C3=C(O)c4c(O)ccc(N(C)C)c4C[C@H]3C[C@@H]12	3%	2%	1%	9%	3%
COc1ccc2[nH]c(C(=O)c3ccccc3)cc2c1	?	0%	·	7.9µM*	-4%
COc1nc(Cl)nc(Cl)c1Cl (tested in a mixture with another compound)	-6%[11.4 µM]	2%[9.22 µM]	7%[9.22 µM]	4%[11.4 µM]	1%[9.17 µM]
CCN(CC)c1ccc2c(c1)oc(=O)c1c(Cl)cc(=O)oc12	-4%	?	0%	-5%	3%
CN(Cc1ccccc1)Cc1nc2c(c(=O)n(C)c(=O)n2C)n1CCc1ccccc1	?	-2%	-1%[57.5 µM]	13µM*	2%
CCCCn1nnc(NC(=O)c2sc3cc(Cl)ccc3c2Cl)n1	?	-4%	4%	25µM*	5%
CCC(CC)C(=O)Nc1cccc(-c2nc3ccccc3o2)c1	6.3µM*	3%	2%	27%	0%
CN(Cc1ccco1)c1cc(-c2ccc3c(c2)OCO3)ncn1	?	-2%[9.22 µM]	-1%	?	-2%
O=C(c1ccncc1)N1CCC[C@@]2(CCN(C(c3ccccc3)c3ccccc3)C2)C1	?	-2%[9.22 µM]	0%	4µM*	-2%
Cn1c(C(=O)N(Cc2ccccc2)Cc2ccccn2)cc2sccc21	?	1%	0%	16µM*	3%
CC1(C)OC(C(O)(c2cc(F)c(F)c(F)c2)c2cc(F)c(F)c(F)c2)C(C(O)(c2cc(F)c(F)c(F)c2)c2cc(F)c(F)c(F)c2)O1 (stereo not given)	10%[11.4 µM]	·	-1%[9.22 µM]	6%[11.4 µM]	·
O=C1[C@@H]2[C@H]3[C@H](O)[C@H](O)C/C(=N/OCc4ccccc4)[C@@H]3CC[C@H]2C(=O)N1c1ccc(F)cc1F	-26%[11.4 µM]	·	-1%[9.22 µM]	-27%[11.4 µM]	·
COC(=O)[C@@]1(Cc2ccc(OC)cc2)[C@H]2c3cc(C(=O)N(C)C)n(Cc4ccc(C)c(F)c4F)c3C[C@H]2CN1C(=O)c1ccccc1	?	·	0%	2.5µM*	·
COC(=O)c1cc2c(s1)-c1ccccc1OC2	·	-3%	-1%	10%	12%
c1ccc(-c2nnc3sc(-c4csc5c4CCCC5)nn23)cc1	?	2%	0%	25µM*	13%
COc1ccc2oc(-c3ccccc3)c(C(=O)N3CCOCC3)c2c1	6%	0%	2%	3%	16%
CC(C)CC(c1nnnn1CC1CCCO1)N1CCN(c2cccc(Cl)c2)CC1 (stereo not given)	?	1%	-3%	13µM*	0%
COc1ccc(C(c2nnnn2Cc2ccccc2)N2CCN(C(=O)c3ccco3)CC2)cc1 (stereo not given)	?	-1%	·	?	0%
CC(C)(C)NC(=O)c1ccccc1-c1nc(-c2ccccc2Cl)no1	?	0%	1%[1.84 µM]	16µM*	-4%
Cc1ccc(C)c(NC(=O)c2ccc3c(c2)N(Cc2ccc(F)cc2)C(=O)CS3=O)c1 (stereo not given)	?	0%	-1%	32µM*	-3%
CCn1cc(C2=NOC(C(=O)Nc3ccc4c(c3)OCO4)C2)c(C)n1 (stereo not given)	?	·	·	1µM*	·
Cc1ccc(-c2noc(COc3ccccc3C)n2)cc1	?	8%	-4%	25µM*	11%
CCOC(=O)C1CCN(S(=O)(=O)c2ccc3[nH]c(=O)oc3c2)CC1	12%	·	-1%	14%	10%
SMILES	TSHR agonist	GFP derepression	HBB splice mod	HEK293 cAMP cs	UbGFP stabilizer
CCC(C)(C)n1nnnc1CN(Cc1ccc(Cl)cc1)Cc1ccco1	?	-1%	·	10µM*	2%
CC(C)c1cccc2c([Si](C)(C)C)c3c(nc12)-c1cccc(=O)n1C3	?	·	0%	25µM*	·
COc1ccc(C2=Nn3c(nnc3-c3ccccc3OC)SC2)cc1OC	10µM*	2%	1%	25%	0%
Ic1ccc2c(c1)N(c1ccccc1)c1cc(Nc3ccc4nc5ccc(I)cc5[n+](-c5ccccc5)c4c3)ccc1N2	0%[11.4 µM]	2%[9.22 µM]	1%[9.22 µM]	-1%[11.4 µM]	1%[9.17 µM]
CC(C)(C[C@@]1(C)NC(=O)NC1=O)OCc1ccccc1	0%[11.4 µM]	-2%[9.22 µM]	0%[9.22 µM]	-2%[11.4 µM]	2%[9.17 µM]
CC1(C)CCC(NC(=O)[C@H](N)CCC(=O)O)CC1	8%	0%	3%	4%	0%
CCCCc1nc2c(c3c1CC(C)OC3)CN(CCC(C)C)CC2 (stereo not given)	-7%[11.4 µM]	·	0%[9.22 µM]	1%[11.4 µM]	·
Cc1cccc(-c2nnc3sc(-c4ccccc4C)nn23)c1	?	0%	-1%[57.5 µM]	32µM*	4%
CC(C)(C)n1nnnc1C(c1ccccc1)N1CCc2ccccc2C1 (stereo not given)	?	2%	0%[57.5 µM]	?	3%
CC(=O)OCC1OC(C#CC(C)(C)C)C=CC1OC(C)=O (stereo not given)	?	·	1%[9.22 µM]	0%[11.4 µM]	·
CN(C)CCCCNC(=O)c1ccc(-n2c(=O)c(=O)[nH]c3ccccc32)cc1	-5%	·	·	-17%	·
CC(Sc1ncc(C#N)c(N)n1)C(=O)Nc1ccccc1 (stereo not given)	?	0%	·	32µM*	3%
O=C(Nc1ccc(Cl)cc1)N1CCN(c2ccc3nnc(-c4ccc(F)cc4)n3n2)CC1	?	·	·	25µM*	·
Cc1ccccc1N1C(=O)c2cccc3c(N(C)CCO)ccc(c23)C1=O	-6%	-2%	20µM*	4%	12%
COc1ccccc1CNc1cc(-c2ccccc2C)ncn1	?	-3%[9.22 µM]	0%	16µM*	6%
COc1cc(Cn2c(-c3nonc3N)nc3ccccc32)ccc1C	?	0%	-1%	25µM*	-1%
CCOC(=O)c1oc2ccc(S(=O)(=O)N3CCOCC3)cc2c1C	11%	2%	-1%[57.5 µM]	3%	-3%
CC(C)=CCC/C(C)=C/CO/N=C1/C[C@@H](O)[C@@H](O)[C@@H]2[C@@H]3C(=O)N(Cc4ccc5c(c4)OCO5)C(=O)[C@H]3CC[C@H]12	-7%[11.4 µM]	·	1%[9.22 µM]	9%[11.4 µM]	·
COC(=O)c1[nH]c2cc(OC)ccc2c1NC(=O)CN1CCC(C(N)=O)CC1	·	6%[20.6 µM]	·	·	·
CCOc1ccc2nc(-c3ccccc3)[nH]c2c1	?	-2%	·	16µM*	-1%
